The panel holds about 83,000 compounds, 20% with a hit somewhere; the sample as a whole holds those more often.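 Single-dose data. Exposure time 48 hours. Values below 10 considered active.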 Unmarked numbers belong to inactive results. The source made the active and inactive calls.
What was measured:
Experiment in all cases: NCI-60 one-dose screen, 48 h (100 = growth as untreated, 0 = no growth, -100 = all killed)
Details in all cases: 10 µM
T-47D breast = tested on: T-47D breast
BT-549 breast = tested on: BT-549 breast
MDA-MB-435 melanoma = tested on: MDA-MB-435 melanoma
SW-620 colon = tested on: SW-620 colon
MCF7 breast = tested on: MCF7 breast
HCT-116 colon = tested on: HCT-116 colon
HCC-2998 colon = tested on: HCC-2998 colon
KM12 colon = tested on: KM12 colon

Structure (SMILES)	growth (T-47D breast) [%]	growth (BT-549 breast)	growth (MDA-MB-435 melanoma)	growth (SW-620 colon)	growth (MCF7 breast)	growth (HCT-116 colon)	growth (HCC-2998 colon)	growth (KM12 colon)
O=[N+]([O-])c1cccc(/C=N/NC(=S)NC23CC4CC(CC(C4)C2)C3)c1	88.7	100%	84.8%	88.5%	66.9%	61.1%	103%	
Cc1cc(O)ccc1C1=NN(c2ccc(S(C)(=O)=O)cc2)C(=O)CC1	84.8	58.2%	-8.25% (active)	46.6%	82.8%	52.4%	78.6%	
Nc1ccc(CC[C@H]2CCC/C=C/[C@@H]3C[C@H](O)C[C@H]3[C@H](O)/C=C/C(=O)O2)cc1	10.2	11.6%	11.4%	-27.4% (active)	-44.7% (active)	-73.7% (active)	-15.3% (active)	
OCC1OC2C(NC(=S)N2c2ccccc2)C(O)C1O (stereo not drawn)	108	106%	98.3%	98.4%	103%	111%	104%	
CC(C)N(CCOc1ccc(-c2nc3sccn3c2-c2ccnc(S(C)(=O)=O)n2)cc1)C(C)C	105	90.8%	92.6%	78.2%	82.5%	61.5%	88%	
O=C(CCn1cnc2c(cc(-c3ccccc3)n2-c2ccccc2)c1=O)Nc1ccc(F)cc1	68.2	57.8%	85.2%	95.9%	74.7%	62.5%	86.2%	73.8%
Cc1cc(Br)nnc1Br	90.1	96.8%	114%	109%	103%	106%	108%	96.6%
CN(C)CCOc1cccc(-c2nc3sccn3c2-c2ccnc(S(C)(=O)=O)n2)c1	74.7	104%	96.8%	91.7%	88.3%	92.6%	106%	102%
COc1ccc(-c2cc(-c3cc(OC)ccc3OC)nc(N)c2C#N)cc1	54.4	24.7%	46.8%	65.5%	38.9%	35.1%	76.6%	71.7%
COc1cc2cc(Oc3ccc(NC(=O)c4cc(C(F)(F)F)cc(C(F)(F)F)c4)cc3)c(C)nc2cc1OC	86.7	52.4%	49.1%	47.4%	29.5%	19.2%	73.9%	37.6%
Fc1ccc2[nH]cc(-c3nc(-c4ccsc4)cs3)c2c1	57	96.9%	105%	94.8%	65.9%	91.5%	105%	101%
CN(C)c1ncnc2c1nnn2C1OC(CO)C(O)C1O (stereo not drawn)	10.5	46.1%	8.72% (active)	19.1%	6.74% (active)	17.2%	8.01% (active)	13.7%
CCOC(=O)CN(c1sc(C)c(C)c1C(=O)OCC)S(=O)(=O)c1ccc(C)cc1	88.5	102%	102%	100%	100%	95.5%	100%	96%
COc1cc2c(Nc3ccc(S(N)(=O)=O)cc3)ncnc2c(OC)c1OC	97	126%	105%	95.7%	96.6%	108%	98.4%	99.2%
N#CC1=CC2CN(Cc3ccccc3)C1C1C(=O)N(c3ccccc3)C(=O)C21 (stereo not drawn)	99.5	95%	105%	95.2%	97.1%	101%	92.1%	103%
CCN(CC)c1ccc(/C=C2\SC(=O)C(Nc3nnc(-c4cccnc4SCc4ccccc4)o3)C2=O)cc1 (stereo not drawn)	50.3	59.3%	-24.6% (active)	22.7%	14.3%	5.84% (active)	4.15% (active)	10.3%

Structure (SMILES)	growth (T-47D breast) [%]	growth (BT-549 breast)	growth (MDA-MB-435 melanoma)	growth (SW-620 colon)	growth (MCF7 breast)	growth (HCT-116 colon)	growth (HCC-2998 colon)	growth (KM12 colon)
Cc1cc(CSc2ccccc2C(=O)N2CC=C(c3ccccc3)CC2)on1	75.5	101%	98%	97.6%	94.9%	93.1%	93.3%	97.2%
CCCCC/C=C/C/C=C/CCCCCCCC1=NC(C)(C)CN1C(C)C	16.5	77.8%	15.9%	-70.3% (active)	-16.4% (active)	-36.8% (active)	-9.05% (active)	-92% (active)
O=C(CCCNC(=O)c1nc(-c2ccccc2)n(-c2ccccc2)n1)NO	94	106%	109%	106%	92%	85.6%	98.9%	110%
CCOC(=O)c1cc(C(=O)c2cc(OC)c(OC)c(OC)c2)n2ccc(-c3cc[n+](CC(=O)c4cc(OC)c(OC)c(OC)c4)cc3)cc12	50.1	-10.9% (active)	68.7%	-64.8% (active)	-29.3% (active)	-61.2% (active)	109%	45.3%
CCNCC(=O)Nc1ccc(C(=O)OCC)cc1	92.9	102%	102%	97.2%	99.6%	96%	98.7%	95.9%
O=C(Cn1cc(CO)nn1)Nc1nc2ccccc2s1	110	106%	99.7%	106%	97.9%	97.2%	109%	107%
CCOC(=O)N/N=C/c1ccc(OC)c(OC)c1	105	106%	106%	109%	98.7%	102%	114%	117%
CC(C)(C)OC(=O)N1CCc2c(sc3ncnc(N/N=C/c4cccc5ccccc45)c23)C1	12.6	58.7%	-11.7% (active)	27.3%	2.21% (active)	10.5%	37.1%	23.4%
COc1cc2cc(Oc3ccc(NC(=O)Nc4ccc(Cl)c(Cl)c4)cc3)c(C)nc2cc1OC	60.9	28.1%	12.3%	23.4%	13.8%	10.5%	37.6%	13.9%
O=C(Nc1ccc(F)cc1)c1cc2ccccc2cc1O	46.3	72.4%	86.3%	90.9%	58.5%	77.9%	104%	69.2%
COc1ccc(-c2cc(-c3ccc(Cl)cc3)nc(SCCCC(=O)NO)n2)cc1OC	15	30.4%	19.6%	9.88% (active)	1.13% (active)	5.45% (active)	-50.7% (active)	21.7%
CCCCN(CCCC)C(=O)[C@H](CC)[C@@H]1CC[C@@H](C)[C@@H]([C@H](C)[C@@H](O)[C@@H](C)C(=O)[C@H](CC)C2O[C@]3(C=CC(=O)[C@]4(CC[C@@](C)([C@H]5CC[C@](O)(CC)[C@H](C)O5)O4)O3)[C@H](C)C[C@@H]2C)O1 (stereo partly drawn)	20.7	62.7%	44.6%	25.7%	16.2%	19%	39%	55.6%
COc1cccc(-c2nc3sccn3c2-c2cccc(S(C)(=O)=O)c2)c1	98.7	103%	110%	104%	79.6%	104%	94%	109%
CCOC(=O)c1cc(C(=O)c2cc(OC)c(OC)c(OC)c2)n2nc(C)ccc12	93.6	47.5%	3.24% (active)	26.7%	21.6%	14.7%	25.9%	28%
COc1ccc(-c2nn(-c3cccc(Cl)c3)cc2-c2c(C#N)c(=O)n3[nH]c(-c4ccccc4)nc3c2C#N)cc1	73.9	84.4%	91.1%	108%	63.4%	87.3%	108%	94%

— PubChem BioAssay (NCI)
